Screens as filed in PubChem BioAssay.
Many of the other results were omitted from the sample, so hits are more common in it than they were.
GIRK2 activator – Activators of human GIRK2-containing channels | 34,000 tested, under 10 active | P48051 | HEK293 GIRK2/NPY4 cells, thallium flux fluorescence | activation (% efficacy), % for hits at 37.5 µM;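 active = primary screen hit, no activity in plain HEK293 cells, and in GIRK2-only cells above 5% efficacy rising with concentration; inactive = the rest, including fluorescent compounds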;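 note: efficacy is normalized control-subtracted fluorescence 15 s after thallium addition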
Target sequence (P48051 whole entry, looked up): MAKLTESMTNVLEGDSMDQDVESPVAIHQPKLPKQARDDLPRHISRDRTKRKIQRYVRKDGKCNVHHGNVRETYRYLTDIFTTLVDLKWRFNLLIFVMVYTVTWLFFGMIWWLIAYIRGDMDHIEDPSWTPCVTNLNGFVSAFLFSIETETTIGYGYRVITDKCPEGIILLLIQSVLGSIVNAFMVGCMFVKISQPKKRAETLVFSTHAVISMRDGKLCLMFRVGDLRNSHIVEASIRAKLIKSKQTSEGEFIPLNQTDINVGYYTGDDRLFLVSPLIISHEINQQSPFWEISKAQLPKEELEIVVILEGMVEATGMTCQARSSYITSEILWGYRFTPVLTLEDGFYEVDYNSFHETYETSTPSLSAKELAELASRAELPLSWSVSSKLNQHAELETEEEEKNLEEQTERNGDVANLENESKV
GluA2 TARP mod – modulators of AMPA receptor GluA2-stargazin complexes; O88602+P19491; 3.5% of 40,000 active; calls only at 30 µM; HEK293 GluA2+stargazin, membrane potential dye (FDSS), glutamate EC50; hits were called plate by plate, in both directions;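 active = any of four per-well response measures lying three or more SD from its plate-wide compound average, in either direction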
* hit, by the source's call; i = inactive; x = no result given; + = active, no number.

SMILES	GIRK2 activator	GluA2 TARP mod
Cc1ccc(OCC(=O)Nc2ccc3c(c2)N(CCC(C)C)C(=O)C(C)(C)CO3)cc1	x	+
C=CCN1CC(c2nc3ccccc3n2Cc2ccc(C)cc2)CC1=O (stereo not drawn)	x	i
Cc1cc2c(cc1C)NC(CC(=O)NCC(C)C)C(=O)N2 (stereo not drawn)	x	i
COc1cccc2sc(N(CCN(C)C)C(=O)c3cc(C)nn3C)nc12	i	+
COc1cccc(NC(=O)c2sccc2S(=O)(=O)N2CCN(c3ccc(Cl)cc3)CC2)c1	i	x
O=C(COc1ncccn1)N1CCN(c2ccc(Nc3ccccn3)nn2)CC1	i	+
COc1ccc(C(O)=C2C(=O)C(=O)N(CCCN(C)C)C2c2ccccc2)cc1Cl (stereo not drawn)	i	x
CCN(CC)CCNC(=O)C(=O)Nc1ccc([N+](=O)[O-])cc1	x	i
CC(C)(C)OC(=O)N1CCC(CO)CC1	i	i
COc1ccc(S(=O)(=O)c2c(C)cc(C)n(CC(=O)Nc3cc(OC)ccc3OC)c2=O)cc1	i	i
N#C/C(=C\c1cccnc1)c1nc2ccccc2s1	x	+
COc1ccc(NC(=O)Cn2nc(SC)c(S(=O)(=O)c3ccc(OC)cc3)c2N)cc1	x	i
COc1cc(C2NC(=O)NC(O)(C(F)(F)F)C2C(C)=O)ccc1OCc1ccccc1 (stereo not drawn)	x	+
Cc1cc(C)c(S(=O)(=O)N(Cc2ccsc2)Cc2ccccn2)c(C)c1	i	x
COc1cc(-c2nnc(NC(=O)c3ccc(OC(C)C)cc3)o2)cc(OC)c1OC	x	i
COCCn1c(=S)[nH]c2cc(C(=O)N3CCc4ccccc4C3)ccc2c1=O	i	+
Cc1cccc2sc(N(Cc3ccncc3)C(=O)c3ccc([N+](=O)[O-])cc3)nc12	i	i
O=C(CCCS(=O)(=O)c1ccc(Cl)cc1)Nc1ccc([N+](=O)[O-])cc1	x	+
O=C(/C=C/c1cc2cc3c(cc2nc1Cl)OCO3)C1CC1	x	+
Cn1cc(C(=O)N2CCCCCC2)cc(NC(=O)c2cc(Cl)ccc2Cl)c1=O	x	i
O=C(Nc1c2c(nn1-c1ccccc1)CS(=O)(=O)C2)C(=O)N1CCCC1	i	+
Cc1cccc(-n2c(C)cn3c4c(=O)n(CC(N)=O)c(=O)n(C)c4nc23)c1C	x	i
COCc1nc2ccccc2n1CC(O)COc1ccc(Cl)c(C)c1 (stereo not drawn)	i	i
COCC(=O)Nc1ccc(CC(=O)NC2CC2)cc1	i	i
O=C(C1c2ccccc2Oc2ccccc21)N1CCN(Cc2nnnn2-c2ccc(F)c(F)c2)CC1	i	i
SMILES	GIRK2 activator	GluA2 TARP mod
Cc1nc(C)c(C(=O)N2CCN(c3nc4c(C)c(C)ccc4s3)CC2)s1	i	i
Cc1cc(NC(=O)Cc2ccccc2)n(-c2nc3c(cnn3-c3cccc(C)c3C)c(=O)[nH]2)n1	i	x
Cc1cc(C)c(S(=O)(=O)Nc2ccc3c(c2)N(S(=O)(=O)c2ccccc2)CCC3)c(C)c1	x	i
COC(=O)N1CCC(CNC(=O)C(=O)Nc2ccon2)CC1	i	i
O=C(Cn1cnc(-c2ccccc2)cc1=O)NCCC(c1ccccc1)c1ccccc1	i	i
OC(COc1ccc(-c2ccccc2)cc1)CN1CCN(c2ccccn2)CC1 (stereo not drawn)	x	i
O=C(NCCn1nc(-c2cccs2)ccc1=O)NCc1ccccc1	i	i
O=C(Nc1ccc(Br)cc1)c1ccc(=O)n(Cc2cccc([N+](=O)[O-])c2)c1	i	+
CS(=O)(=O)N1CCC(CNC(=O)Nc2ccc3c(c2)OCO3)CC1	i	i
CCN(CC)C(=O)Oc1ccc2c(=O)c(-c3ccccc3)c(C)oc2c1	x	i
O=C(Nc1nnc(-c2cccs2)o1)c1cc(Cl)ccc1Cl	x	i
COc1ccc(-c2nnc(NC(=O)c3ccc(S(=O)(=O)C(C)C)cc3)o2)cc1OC	i	+
COC(=O)c1ccc2c(=O)n(CCC(=O)N3CCC(Cc4ccccc4)CC3)c(=S)[nH]c2c1	i	i
COc1ccc(N2CCCS2(=O)=O)cc1NC(=O)Nc1ccc2c(c1)OCO2	i	i
CC(=O)OCCCCn1c(COc2ccccc2)nc2ccccc21	i	+
O=C(CCCn1nc(-c2ccc(Cl)cc2)ccc1=O)Nc1ccc2c(c1)OCCO2	i	+
O=C(COc1ccccc1C1CC(c2ccccc2)=NN1C(=O)c1ccccc1)N1CCOCC1 (stereo not drawn)	x	+
O=C(Nc1sc2c(c1-c1nc3ccccc3s1)CCCC2)c1ccc(Oc2ccccc2)cc1	x	i
O=C(NCCCn1nc(-c2ccc(F)cc2)ccc1=O)C1(c2ccccc2)CCOCC1	i	i
O=C(Nc1ccc(OC(F)(F)F)cc1)c1ccc(S(=O)(=O)NC2CC2)o1	i	i
